Measurements taken from PubChem BioAssay (NCI).
Where “and” joins values, the source holds several entries; their conditions need not be identical. Identical values can stand only once. This is part of a sample that, as a whole, favours compounds with a hit. Of some 83,000 tested, about 20% had one in any assay.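 Cells were grown in 96-well plates and exposed to the test compound at a single concentration for 48 hours; results are reported as percent growth, with values below 10 considered active.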 Unmarked numbers belong to inactive results. Calls of active or inactive are those of the source.

Experiments:
Experiment in all cases: NCI-60 one-dose screen, 48 h (100 = growth as untreated, 0 = no growth, -100 = all killed)
Details in all cases: 10 µM unless noted
[1] = tested on: NCI-H23 lung
[2] = tested on: NCI-H226 lung
[3] = tested on: NCI-H322M lung
[4] = tested on: HOP-62 NSCLC
[5] = tested on: NCI-H460 lung
[6] = tested on: HOP-92 NSCLC
[7] = tested on: NCI-H522 lung
[8] = tested on: A549/ATCC NSCLC
[9] = tested on: 786-0 renal
[10] = tested on: DU-145 prostate
[11] = tested on: K-562 leukemia
[12] = tested on: MALME-3M melanoma
[13] = tested on: MDA-MB-231 breast
[14] = tested on: RXF 393 renal
[15] = tested on: SF-268 CNS
[16] = tested on: SF-295 CNS
[17] = tested on: SF-539 CNS
[18] = tested on: UACC-257 melanoma
[19] = tested on: M14 melanoma
[20] = tested on: COLO 205 colon

Question: For `NC(=S)N/N=C/c1ccc(Cl)s1`, which growth [1] is on record?
Answer: Its growth is 106%.

Question: And the growth [2]?
Answer: The growth was 97.4%.

Question: And the growth [3]?
Answer: The growth was 101%.

Question: And the growth [4]?
Answer: The growth was 109%.

Question: What about the growth [5] of the same molecule?
Answer: Its growth is 101%.

Question: And the growth [6]?
Answer: Its growth is 97.5%.

Question: What about the growth [7] of the same molecule?
Answer: Its growth is 98.6%.

Question: And the growth [8]?
Answer: Its growth is 106%.

Question: And the growth [9]?
Answer: The growth was 105%.

Question: What about the growth [10] of the same molecule?
Answer: Its growth is 106%.

Question: What about the growth [11] of the same molecule?
Answer: The growth was 99.5%.

Question: And the growth [12]?
Answer: The growth was 104%.

Question: What about the growth [13] of the same molecule?
Answer: Its growth is 110%.

Question: What about the growth [14] of the same molecule?
Answer: Its growth is 99.9%.

Question: And the growth [15]?
Answer: The growth was 102%.

Question: And the growth [16]?
Answer: Its growth is 103%.

Question: And the growth [17]?
Answer: The growth was 100%.

Question: And the growth [18]?
Answer: The growth was 104%.

Question: What about the growth [19] of the same molecule?
Answer: Its growth is 105%.

Question: What does the source list for `CCOC(=O)/C=C/c1ccc([N+](=O)[O-])o1`?
Answer: growth [1]: 73.7%; growth [2]: 20.2%; growth [3]: 96%; growth [4]: 112%; growth [5]: 95.6%; growth [6]: 47.6%; growth [7]: -55.1% (active); growth [8]: 96.4%; growth [9]: 75.8%; growth [10]: 69.2%; growth [11]: 9.66% (active); growth [12]: -6.92% (active); growth [13]: 67.8%; growth [14]: 18.4%; growth [15]: 76.2%; growth [16]: 99.2%; growth [17]: 68.3%; growth [18]: 54.2%; growth [19]: 70.1%

Question: `Cn1c2ccccc2c2nnc(N/N=C/c3ccccn3)nc21` was tested. Which growth [1] did it give?
Answer: Its growth is 19.3%.

Question: What about the growth [2] of the same molecule?
Answer: Its growth is 5.03% (active).

Question: What about the growth [3] of the same molecule?
Answer: The growth was 11.8%.

Question: What about the growth [4] of the same molecule?
Answer: Its growth is 4.96% (active).

Question: What about the growth [5] of the same molecule?
Answer: The growth was -11.5% (active).

Question: What about the growth [6] of the same molecule?
Answer: The growth was 14.5%.

Question: And the growth [7]?
Answer: Its growth is 18.2%.

Question: And the growth [8]?
Answer: The growth was 21.1%.

Question: What about the growth [9] of the same molecule?
Answer: The growth was -21.6% (active).

Question: And the growth [20]?
Answer: The growth was -8.79% (active).

Question: What about the growth [10] of the same molecule?
Answer: Its growth is 13.7%.

Question: What about the growth [11] of the same molecule?
Answer: The growth was 10.2%.

Question: And the growth [12]?
Answer: Its growth is -34.1% (active).

Question: And the growth [13]?
Answer: Its growth is 56.2%.

Question: And the growth [15]?
Answer: The growth was 6.74% (active).

Question: And the growth [16]?
Answer: Its growth is -25.3% (active).

Question: What about the growth [17] of the same molecule?
Answer: The growth was -35.9% (active).

Question: And the growth [18]?
Answer: Its growth is 7.22% (active).

Question: And the growth [19]?
Answer: Its growth is -42.1% (active).

Question: `Cc1ccc2nc(-[n+]3cc4ccccc4cc3C)ccc2c1` was tested. Which growth [1] did it give?
Answer: Its growth is 19.1%.

Question: What about the growth [2] of the same molecule?
Answer: Its growth is 53.7%.

Question: And the growth [3]?
Answer: Its growth is 85.2%.

Question: What about the growth [4] of the same molecule?
Answer: Its growth is 37.1%.

Question: What about the growth [6] of the same molecule?
Answer: Its growth is 5.49% (active).

Question: And the growth [7]?
Answer: The growth was 26.2%.

Question: What about the growth [8] of the same molecule?
Answer: Its growth is 43.1%.

Question: What about the growth [9] of the same molecule?
Answer: Its growth is 81.2%.

Question: And the growth [20]?
Answer: The growth was -11.8% (active).

Question: And the growth [10]?
Answer: Its growth is 53.6%.

Question: And the growth [11]?
Answer: The growth was 39.1%.

Question: And the growth [12]?
Answer: The growth was 44.2%.

Question: And the growth [13]?
Answer: The growth was 54.8%.

Question: What about the growth [14] of the same molecule?
Answer: Its growth is 91.2%.

Question: What about the growth [15] of the same molecule?
Answer: The growth was 39.5%.

Question: And the growth [16]?
Answer: The growth was 33.3%.

Question: What about the growth [17] of the same molecule?
Answer: The growth was 43.8%.

Question: What about the growth [18] of the same molecule?
Answer: Its growth is 11.4%.

Question: What about the growth [19] of the same molecule?
Answer: The growth was 43.1%.

Question: For `S=C(NCCNC(=S)[S][Sn]([c]1ccccc1)([c]1ccccc1)[c]1ccccc1)[S][Sn]([c]1ccccc1)([c]1ccccc1)[c]1ccccc1`, which growth [1] is on record?
Answer: The growth was -68.6% (active).

Question: And the growth [2]?
Answer: Its growth is -95.4% (active).

Question: And the growth [3]?
Answer: The growth was -99.4% (active).

Question: What about the growth [4] of the same molecule?
Answer: The growth was -100% (active).

Question: What about the growth [5] of the same molecule?
Answer: Its growth is -86.8% (active).

Question: What about the growth [6] of the same molecule?
Answer: The growth was -87.3% (active).

Question: What about the growth [7] of the same molecule?
Answer: Its growth is -93.2% (active).

Question: And the growth [8]?
Answer: Its growth is -98.8% (active).

Question: What about the growth [9] of the same molecule?
Answer: The growth was -94% (active).

Question: What about the growth [10] of the same molecule?
Answer: Its growth is -96.1% (active).

Question: What about the growth [12] of the same molecule?
Answer: The growth was -70.4% (active).

Question: And the growth [13]?
Answer: Its growth is -82.1% (active).

Question: What about the growth [14] of the same molecule?
Answer: The growth was -99.7% (active).

Question: And the growth [15]?
Answer: Its growth is -90.9% (active).

Question: What about the growth [16] of the same molecule?
Answer: The growth was -83.5% (active).

Question: And the growth [17]?
Answer: Its growth is -81.7% (active).

Question: What about the growth [18] of the same molecule?
Answer: Its growth is -100% (active).

Question: What about the growth [19] of the same molecule?
Answer: The growth was -94% (active).

Question: `O=C(Nc1ccccc1)Oc1c(Cl)c(Cl)c(Cl)c(Cl)c1Cl` was tested. Which growth [1] did it give?
Answer: The growth was 93.8% and 93.2%.

Question: And the growth [2]?
Answer: Its growth is 96.2% and 88.3%.

Question: And the growth [3]?
Answer: The growth was 94.1% and 106%.

Question: And the growth [4]?
Answer: Its growth is 101% and 78.8%.

Question: What about the growth [6] of the same molecule?
Answer: Its growth is 74.9% and 63.8%.

Question: What about the growth [7] of the same molecule?
Answer: The growth was 87.9%.

Question: What about the growth [8] of the same molecule?
Answer: The growth was 106% and 91.9%.

Question: And the growth [9]?
Answer: Its growth is 105% and 97.1%.

Question: And the growth [20]?
Answer: The growth was 97.9% and 106%.

Question: And the growth [10]?
Answer: The growth was 110% and 101%.

Question: And the growth [11]?
Answer: The growth was 101% and 93.9%.

Question: What about the growth [12] of the same molecule?
Answer: Its growth is 89% and 104%.

Question: What about the growth [13] of the same molecule?
Answer: The growth was 88.2% and 94.2%.

Question: And the growth [14]?
Answer: The growth was 113% and 110%.

Question: And the growth [15]?
Answer: Its growth is 94.2% and 98.8%.

Question: And the growth [16]?
Answer: Its growth is 97.4% and 91.8%.

Question: What about the growth [17] of the same molecule?
Answer: Its growth is 99.7% and 90.6%.

Question: And the growth [18]?
Answer: Its growth is 109% and 103%.

Question: What about the growth [19] of the same molecule?
Answer: The growth was 101% and 95.3%.

Question: For `C[N+](C)=c1ccc2nc3c(cc(NCCCNc4cc5oc6cc(=[N+](C)C)ccc-6nc5c5ccccc45)c4ccccc43)oc-2c1`, which growth [1] is on record?
Answer: The growth was -56.1% (active).

Question: What about the growth [2] of the same molecule?
Answer: The growth was 73.2%.

Question: What about the growth [3] of the same molecule?
Answer: Its growth is 25.3%.

Question: And the growth [4]?
Answer: Its growth is 44.4%.

Question: What about the growth [5] of the same molecule?
Answer: The growth was -56.2% (active).

Question: And the growth [6]?
Answer: Its growth is 59%.

Question: What about the growth [7] of the same molecule?
Answer: Its growth is 32%.

Question: What about the growth [8] of the same molecule?
Answer: Its growth is 20.5%.

Question: What about the growth [9] of the same molecule?
Answer: Its growth is -68.5% (active).

Question: What about the growth [10] of the same molecule?
Answer: The growth was -100% (active).

Question: And the growth [11]?
Answer: The growth was -0.99% (active).

Question: What about the growth [12] of the same molecule?
Answer: Its growth is 35.6%.

Question: What about the growth [13] of the same molecule?
Answer: Its growth is -36.2% (active).

Question: And the growth [14]?
Answer: Its growth is 58.2%.

Question: And the growth [15]?
Answer: Its growth is 55%.

Question: And the growth [16]?
Answer: The growth was 45%.

Question: What about the growth [17] of the same molecule?
Answer: Its growth is -9.59% (active).

Question: What about the growth [18] of the same molecule?
Answer: Its growth is 65.1%.

Question: And the growth [19]?
Answer: The growth was 28.9%.

Question: How did the growth [1] turn out when `Cc1cc2nc(CS)[nH]c2cc1C` was run?
Answer: Its growth is 97.1%.

Question: And the growth [2]?
Answer: The growth was 93.1%.

Question: What about the growth [3] of the same molecule?
Answer: The growth was 76.4%.

Question: What about the growth [4] of the same molecule?
Answer: The growth was 92.7%.

Question: And the growth [5]?
Answer: Its growth is 93%.

Question: And the growth [6]?
Answer: Its growth is 88.9%.

Question: What about the growth [7] of the same molecule?
Answer: The growth was 74.7%.

Question: And the growth [8]?
Answer: Its growth is 94.2%.

Question: What about the growth [9] of the same molecule?
Answer: The growth was 81.6%.

Question: And the growth [10]?
Answer: Its growth is 93.9%.

Question: What about the growth [11] of the same molecule?
Answer: The growth was 76.8%.

Question: And the growth [12]?
Answer: Its growth is 95.7%.

Question: What about the growth [13] of the same molecule?
Answer: The growth was 99%.

Question: And the growth [14]?
Answer: The growth was 76.9%.

Question: What about the growth [15] of the same molecule?
Answer: The growth was 103%.

Question: And the growth [16]?
Answer: Its growth is 102%.

Question: And the growth [17]?
Answer: Its growth is 94.6%.

Question: What about the growth [18] of the same molecule?
Answer: Its growth is 101%.

Question: What about the growth [19] of the same molecule?
Answer: Its growth is 89.9%.
